Assay results from PubChem BioAssay (NCI).
This is part of a sample that, as a whole, favours compounds with a hit. Of some 79,000 tested, about 15% had one in any assay. Calls of active or inactive are those of the source. No stated cut-off is given here; in the data, active means growth inhibition above about 70%; inactive means the rest.

Columns and labels:
[1] = NCI Yeast Anticancer Drug Screen. Data for the rad50 strain (AID 155);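 further: 0% = growth of vehicle-only cultures of the same strain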; settings: S. cerevisiae rad50 strain growth inhibition; at 50.0 µM; stronger effect = higher value
How it was run: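 Yeast carrying a defined DNA repair defect were exposed to test compounds, and growth was compared with vehicle-treated controls to give percent inhibition.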

[2] = NCI Yeast Anticancer Drug Screen. Data for the mec2-1 strain (AID 157); settings: S. cerevisiae mec2-1 strain, at 50.0 µM, stronger effect = higher value
How it was run: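 Test agents were screened against the mec2-1 yeast strain, with defined DNA repair or cell cycle alteration. Growth was scored as inhibition against vehicle-only controls.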

[3] = NCI Yeast Anticancer Drug Screen. Data for the sgs1 mgt1 strain (AID 161);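 further: 0% = growth of cultures given vehicle only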; settings: S. cerevisiae sgs1 mgt1 strain, at 50.0 µM, stronger effect = higher value
How it was run: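 Genetically altered yeast, compound exposure, growth inhibition relative to vehicle.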

[4] = NCI Yeast Anticancer Drug Screen. Data for the cln2 rad14 strain (AID 165);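 further: 0% = growth equal to vehicle treated cultures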; settings: S. cerevisiae cln2 rad14 strain, at 50.0 µM, stronger effect = higher value
How it was run: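 Growth of compound-exposed yeast (cln2 rad14 genotype) measured and expressed as inhibition relative to vehicle.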

[5] = NCI Yeast Anticancer Drug Screen. Data for the bub3 strain (AID 167); settings: S. cerevisiae bub3 mutant strain, at 50.0 µM, stronger effect = higher value
How it was run: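 Compounds were applied to a genetically altered yeast strain carrying a cell-cycle control defect. Growth inhibition was scored against vehicle-treated controls.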

[6] = NCI Yeast Anticancer Drug Screen. Data for the mlh1 rad18 strain (AID 175); settings: S. cerevisiae mlh1 rad18 strain growth inhibition; at 50.0 µM; stronger effect = higher value
How it was run: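 In this whole-cell yeast screen, a strain with altered DNA damage repair is challenged with compound, and its growth is measured against matched vehicle-treated controls.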

Measured: growth inhibition

CNc1ccc([N+](=O)[O-])cn1
inactive: [1] 19.9% | [2] -13.4% | [3] 31.6% | [4] 8.75% | [5] 19.9% | [6] 4.15%

Cn1c(=O)c2[nH]c(CCCc3ccc([N+](=O)[O-])cc3)nc2n(C)c1=O
inactive: [1] -2.45% | [2] -5.5% | [3] -27.5% | [4] -26.9% | [5] -40.5% | [6] 4.75%

CC1(C)S[C@H](c2ccccc2C(=O)O)N[C@@H]1CC(=O)O
inactive: [1] -35.3% | [2] -6.9% | [3] -49.5% | [4] -21.7% | [5] -26.5% | [6] -31.4%

Cc1ccc(C(=O)c2ccccc2C(=O)O)cc1C(=O)O
inactive: [1] 8.9% | [2] 11.1% | [3] 1.15% | [4] 2.7% | [5] 10.2% | [6] -7.05%

N#CC1(C#N)C2(c3ccccc3)OC(c3ccccc3)(c3cc4ccccc4cc32)C1(C#N)C#N
inactive: [1] 1.75% | [2] 20.1% | [3] -4.1% | [4] 14.1% | [5] 8% | [6] 29.1%

Nc1ccc(N(S(=O)(=O)c2ccccc2)S(=O)(=O)c2ccccc2)c(Cl)c1
active: [1] 77.3% | [3] 82% | [6] 78.7%
inactive: [2] 45.8% | [4] 39.5% | [5] 69%

NS(=O)(=O)c1ccc(NC(=O)Nc2ccc(Cl)cc2[N+](=O)[O-])cc1
inactive: [1] -9.5% | [2] 18.6% | [3] 30.1% | [4] -16.7% | [5] 29.9% | [6] 30.4%

COc1cc2c(cc1O)C(Cc1ccccc1)N(C)CC2O (stereo unspecified)
inactive: [1] -12.6% | [2] -4.7% | [3] -4% | [4] -5.7% | [5] -7.55% | [6] 0%

COC1OC(CN)C(O)C(O)C1O (stereo unspecified)
inactive: [1] 0.15% | [2] 12.1% | [3] 2.35% | [4] 28.2% | [5] 5.7% | [6] 43.2%

Cc1ccc(S(=O)(=O)OC2C(C)(C)C(=O)C2(C)C)cc1
inactive: [1] 7.45% | [2] -2.15% | [3] -0.05% | [4] -11.7% | [5] 17.6% | [6] 8.35%

COc1cc(C(=O)C/C(CCC(=O)Nc2ccccc2[N+](=O)[O-])=N\NC(=O)CC#N)ccc1O
inactive: [1] -25.9% | [2] -20.8% | [3] -36.7% | [4] -11.4% | [5] -11.6% | [6] -31.4%

O=C(CN(c1ccc(S(=O)(=O)O)cc1)c1ccc(S(=O)(=O)O)cc1)Nn1cnc2ccc(S(=O)(=O)N(c3ccc(S(=O)(=O)O)cc3)c3ccc(S(=O)(=O)O)cc3)cc2c1=O
inactive: [1] 29.1% | [2] 6.15% | [3] 31.2% | [4] 19.2% | [5] 26% | [6] 34.1%

Nc1nc(-c2ccccc2)nc2nc3[nH]c(=O)[nH]c(=O)c3nc12
inactive: [1] -12.3% | [2] 5.25% | [3] 22.8% | [4] 0.95% | [5] 19.1% | [6] 2.95%

O=C(Nc1ccccc1)c1nccc2ccccc12
inactive: [1] 1.45% | [2] 13% | [3] -6.45% | [4] -17.1% | [5] 9.4% | [6] -3.95%

C=C(C)CNC(=S)N(N)c1ccc(OC)cc1
inactive: [1] 39.5% | [2] 9.75% | [3] 16.6% | [4] -2.2% | [5] 12.4% | [6] 36.1%

CCOC(=O)c1cc(/C=C/C(C)=C/C(=O)OC)oc1C
inactive: [1] 6.85% | [2] 1.4% | [3] -0.45% | [4] -13.3% | [5] 5.4% | [6] 1.25%

Cc1cc(C)c(C)c(C(=O)OC(C)C)c1C
inactive: [1] 2.7% | [2] -9.7% | [3] 3.35% | [4] 15.4% | [5] -3.85% | [6] -8.55%

CN1NC2=NCCN=C3NN(C)C(=NCCN=C1S2)S3
inactive: [1] -6.5% | [2] -10.1% | [3] -43.3% | [4] 9.15% | [5] -44.1% | [6] -36.2%

CCOc1ccc(N2N=C(C)CCC2=O)cc1
inactive: [1] 6.2% | [2] 1.9% | [3] 5.15% | [4] -10.6% | [5] 6.15% | [6] 0.2%

CC(=O)OC1C=CC2Oc3ccc(C)cc3C1(C)O2 (stereo unspecified)
inactive: [1] 12.8% | [2] -4.05% | [3] 14.4% | [4] 28.2% | [5] 23.6% | [6] 34.9%

CC1CCC2(OC1)OC1CC3C4CCC5CC(O)CCC5(C)C4C(=O)C(O)C3(C)C1C2C (stereo unspecified)
inactive: [1] 39.5% | [2] 17.9% | [3] 49% | [4] 16.7% | [5] 14.5% | [6] 41%

Cc1ccsc1/C=N/Nc1nncc2ccccc12
inactive: [1] 20.3% | [2] 5.35% | [3] 20.6% | [4] 9.05% | [5] 30.4% | [6] 9.7%

COC(=O)CC1(CC(=O)O)SCCS1
inactive: [1] -13.6% | [2] 4.3% | [3] 11.5% | [4] 2.9% | [5] 13.5% | [6] -8.25%

C=C(C)C1Cc2c(cc(O)c3c(=O)c4c(oc23)C(O)Oc2cc(OC)c(OC)cc2-4)O1 (stereo unspecified)
inactive: [1] 9.15% | [2] -0.95% | [3] 0.9% | [4] -3.85% | [5] 2.85% | [6] 16.9%

Cc1cc(Br)cc(C)c1NC(=O)C(=O)Nn1c(=S)[nH]c2ccccc2c1=O
inactive: [1] -8.55% | [2] -16.1% | [3] -6.15% | [4] 12.8% | [5] -8.2% | [6] 1.3%

Cc1ccc(N=NC2=C3Sc4ccccc4N=C2N(c2ccc(Br)cc2)C(=S)N3c2ccc(Cl)cc2)cc1
inactive: [1] -8.6% | [2] -3.35% | [3] -21.4% | [4] 18.9% | [5] -3.4% | [6] 1.05%

C[N+]([O-])(Cc1ccccc1)c1ccccc1 (stereo unspecified)
inactive: [1] -3.6% | [2] -16.3% | [3] -15.2% | [4] -20.9% | [5] -26.8% | [6] 1.75%

Cc1ccc(C(=O)c2ccccc2)cc1
inactive: [1] 26.1% | [2] 23.5% | [3] -11.8% | [4] -8.75% | [5] -0.6% | [6] -1.7%

N#C/C=C\c1ccc(C#N)cc1
inactive: [1] 28.1% | [2] -1.5% | [3] 20.3% | [4] 6.85% | [5] 25.1% | [6] 19.9%

O=C(Cl)C1CC=C2c3ccccc3CCC2C1C(=O)Cl (stereo unspecified)
inactive: [1] 0.85% | [2] 19.1% | [3] 8.1% | [4] -3.05% | [5] 15.1% | [6] -5.5%

O=c1[nH]c(=O)n(CCCCOc2ccccc2)cc1-c1ccccc1
inactive: [1] 3.75% | [2] 10.2% | [3] 19.6% | [4] 0.7% | [5] 12.1% | [6] 5.9%

Cc1cc2c(cc1C=O)C(C)(C)CCC2
inactive: [1] 9.75% | [2] 0.85% | [3] -6.85% | [4] -32.2% | [5] 2.85% | [6] 26.2%

O=C1C(c2ccccc2)=C2c3ccccc3-c3ccccc3C2(O)C1c1ccccc1 (stereo unspecified)
active: [1] 91.8% | [2] 94.8% | [3] 94.4% | [4] 91.5% | [5] 90.9% | [6] 94.2%

CC(=O)NNc1nc(C)c(C(=O)NNC(=O)C(=O)Nc2c(C)cccc2C(C)(C)C)s1
inactive: [1] 26.6% | [2] 20.2% | [3] 13.2% | [4] 32.5% | [5] 24.9% | [6] 20.9%

O=c1oc2ccccc2c(O)c1C(c1cc(OCc2ccccc2)cc(OCc2ccccc2)c1)c1c(O)c2ccccc2oc1=O
inactive: [1] -12.1% | [2] -2.85% | [3] -2.1% | [4] -19.4% | [5] -11.7% | [6] -16.6%

Cc1[nH]c(=O)nc(CC(O)(c2ccccc2)c2ccccc2)c1-c1ccccc1
inactive: [1] -31.6% | [2] -38.1% | [3] -22% | [4] 14.2% | [5] -6.05% | [6] -26.1%
